Several values for one entry are separate records, joined by “and”; a condition that tells them apart may be missing. Equal entries are not always repeated. The campaign covered roughly 290,000 compounds. About 2,000 (0.69%) were called active. No stated cut-off is given here; in the data, active means activity change below about -30%; inactive means the rest, inconclusive results apart. For the sample, actives were picked, then their nearest neighbours and some compounds at random. Where a structure was tested more than once in an assay, its records may differ in their call.
On the % scale 0 is the no-effect control and ±100 the full control effect.

This assay in a line: qHTS Assay for Inhibitors of Fructose-1,6-bisphosphate Aldolase from Giardia Lamblia: Coupling assay counterscreen. Particulars: coupling enzyme system counterscreen, AmpLite Red fluorescence; at 58.2 µM (top of the series). The source says: MLPCN Grant: MH085699-01 Assay Provider: Osnat Herzberg, University of Maryland NCGC Assay Overview: The objective of this project is to obtain compounds that inhibit Giardia lamblia growth. G. lamblia is a human pathogen which afflicts impoverished nations; it is the most common cause of outbreaks of diarrhea in the United States. During the course of our study of potential drug targets in Giardia, we have identified the Class II (Zn2+ functions in electrophilic catalysis) fructose-1,6-bisphosphate aldolase (FBPA) as an excellent candidate for drug targeting. FBPA is a key glycolytic pathway enzyme, essential for G. lamblia survival. The human FBPA belongs to the Class I aldolases, which have a different substrate binding site structure and a radically different catalytic mechanism (employing a lysine-Schiff base intermediate). Therefore, affinity-based or mechanism-based inhibitors of the Giardia FBPA are expected not to interfere with the catalytic function of the human FBPA. A glyceraldehyde-3-phosphate dehydrogenase/triose phosphate isomerase/NAD/arsenate coupled assay was adapted to the 1536-well HTP format for use in the primary screen. This was done by coupling it to a diaphorase/resazurin/resorufin reaction that can be monitored by fluorescence (excitation, 544 nm; emission, 590 nm). Compounds identified in this screen will be further evaluated by coupling the […]/triose phosphate isomerase/NADH assay to a phenazine methosulfate/tetranitroblue tetrazolium color reaction. False positives due to the dehydrogenases and diaphorase inhibition will be eliminated, and selectivity assay will triage inhibitors of mammalian triose phosphate isomerase and the Class I FBPA. G. lamblia FBPA inhibitors identified by the in vitro analyses will be examined for growth inhibition of Giardia trophozoites, and for cytotoxicity in human cells. This assay specifically addresses whether activity observed in the primary screen (AID 2451) is related to inhibition of the coupling assay used, as opposed to inhibition of aldolase. Actives in this assay are considered inconclusive for activity against aldolase.
NCGC Assay Protocol: Step,Parameter,Value,Description 1,Coupling enzyme reagent,2 uL,glyceraldehyde-3-phosphate 2,Compound,23 nL,3.68 nM-57.5 uM final concentration 3,Time,10 min,RT Incubation 4,Substrate/detection Reagent,2 uL,Substrate + enzyme coupling system + AmpLite Red kit 5,Time,20 min,RT Incubation 6,Detector,525 nm/598 nm (Fluorescence),ViewLux Fluorescence Read (Read 1) Notes: 1,Medium-binding black solid-bottom Kalypsys plates. FRD or Kalypsys dispenser. 2,Compound Library (10 mM ,1:5 dilution). Pin-transferred for a [final] range of 3.68 nM-57.5 uM. 3,RT incubation 4,FRD or Kalypsys dispenser, 2 uL of reaction mixture. Bottle kept at 4C and covered in foil to protect from light. 5,RT incubation 6,ViewLux Protocol 1194; Excitation filter wheel A (525/20 Pol; BODIPY TMR FP), Emission filter wheel B (598/25 S; BODIPY TMR FP S). Keywords: Fructose-bisphosphate aldolase, FBPA , Giardia lamblia , Giardia, HTS, Inhibitors
(In general: qHTS replaces the single test concentration by a dilution series.)
Take `CC(C(=O)NCCc1ccc(S(N)(=O)=O)cc1)N1C(=O)CC(C)(C)Sc2ccccc21` (stereo unspecified): the activity change, negative = inhibition is 5.69% (inactive).

On to `Cc1nc(Nc2ccccc2F)c2nnn(Cc3ccccc3Cl)c2n1`, for which the activity change, negative = inhibition is 1.81% (inactive).

In the case of `COC(=O)CCCC1=CC2=CC(=O)C(C)(OC(=O)c3cccs3)C(=O)C2=CN1c1cccc(C#N)c1` (stereo unspecified), the activity change, negative = inhibition is -7% (inactive) and -4.26% (inactive).

On to `COc1ccc(C(=O)N2CCC3(CC2)CCN(c2ccccn2)CC3)cc1`, for which the activity change, negative = inhibition is -4.93% (inactive).

For the compound `CCC(C)NC(=O)c1c(N)n(/N=C/c2cccs2)c2nc3ccccc3nc12` (stereo unspecified), the activity change, negative = inhibition is 5.17% (inactive).

For the compound `C=CCc1ccccc1OCC(=O)N/N=C/c1ccccc1OCC`, the activity change, negative = inhibition was -30.1% (active).

In the case of `Cc1ccc(C(=O)N(CC(=O)NC2CCCC2)c2ccc(F)cc2)s1`, the activity change, negative = inhibition was -3.12% (inactive).

On to `Cc1[nH][nH]c(=O)c1C(c1ccc2c(c1)OCO2)c1c(C)[nH][nH]c1=O`, for which the activity change, negative = inhibition is -3.39% (inactive).

For `O=[N+]([O-])c1ccc(N=Cc2c(O)ccc3ccccc23)cc1`, the activity change, negative = inhibition was -37.8% (active).

Regarding `COCCN1C=C2C(=O)C(C)(OC(=O)C3CCCC3)C(=O)C=C2C=C1c1ccsc1` (stereo unspecified), the activity change, negative = inhibition was -33.6% (active) and -32.5% (active).

With `CCSc1nsc(NC(=O)Nc2cccc(C(C)=O)c2)n1`, the activity change, negative = inhibition was -3.71% (inactive).

Regarding `C=C1C([C@@]2(C)C(OC(C)=O)CC(=O)O[C@@](C)(COC(C)=O)C2CC(=O)OC)C(OC=O)C(OC(=O)C(O)C(C)CC)[C@]2(C)C(c3ccoc3)CC(=O)C12O` (stereo partly specified), the activity change, negative = inhibition is -3.85% (inactive).

Turning to `Cc1cccc(NC(=S)NCc2ccc3[nH]c4c(c3c2)CCCC4)c1`, the activity change, negative = inhibition was -0.782% (inactive).

`COC(=O)C1=C(C(=O)OC)[C@@H]2Nc3ccccc3[C@@]23C[C@@H](C(=O)OC)N(S(=O)(=O)c2ccc([N+](=O)[O-])cc2)C3=N1`: the activity change, negative = inhibition is -1.96% (inactive).

With `COc1cc(NC(=O)C2CCN(c3cnccn3)CC2)cc(OC)c1`, the activity change, negative = inhibition was -3.56% (inactive).

For `O=C(Nc1cc(C(=O)Nc2ccc(S(=O)(=O)O)cc2)cc(C(=O)Nc2ccc(S(=O)(=O)O)cc2)c1)Nc1cc(C(=O)Nc2ccc(S(=O)(=O)O)cc2)cc(C(=O)Nc2ccc(S(=O)(=O)O)cc2)c1`, the activity change, negative = inhibition is 4.94% (inactive).

In the case of `CCCCC1=CC2=CC(=O)C(C)(OC(=O)CC)C(=O)C2=CN1CCCOC(C)C` (stereo unspecified), the activity change, negative = inhibition was -25% (inactive) and -18.1% (inactive).

With `CN(C)/C=C1/Nc2ccccc2C1=O`, the activity change, negative = inhibition was -30.5% (active).

For the compound `CCCCN1C(=O)/C(=C(/C#N)C(N)=O)c2ccccc21`, the activity change, negative = inhibition is -19.4% (inactive).

On to `CCc1ccccc1NC(=O)CN(C)C(=O)COc1ccc(C)nc1[N+](=O)[O-]`, for which the activity change, negative = inhibition was -2.08% (inactive).

In the case of `CCOC(=O)c1ccccc1NC(=O)COC(=O)CCC(=O)N1CCOCC1`, the activity change, negative = inhibition is 1.14% (inactive).

For the compound `Cc1cc(C)c(C2C3=C(Nc4c2c(C)nn4-c2ccccn2)c2ccccc2C3=O)c(C)c1` (stereo unspecified), the activity change, negative = inhibition is -0.679% (inactive).

Consider `COc1ccc2c(c1)N(C)/C(=C1/SC(=S)N(NC(C)=O)C1=O)S2`, for which the activity change, negative = inhibition is -2.99% (inactive).

`COC(=O)c1cc2c(ccn2C)n1C`: the activity change, negative = inhibition is -5.9% (inactive).

As to `C=C1/C(=C\C=C2\CCCC3(C)C2CCC3C(C)/C=C/C(O)C2CC2)CC(O)CC1O` (stereo unspecified), the activity change, negative = inhibition was -0.462% (inactive).

For the compound `O=C(Nc1nnc(-c2ccccc2F)s1)c1ccccc1F`, the activity change, negative = inhibition was -1.59% (inactive).

For `Cc1ccc(C(=O)N2CCCCCC2)cc1Br`, the activity change, negative = inhibition was 0.385% (inactive).

For the compound `CN(CCOc1ccccc1)C(=O)c1cc(COc2c(F)cccc2F)on1`, the activity change, negative = inhibition was -0.542% (inactive).

Turning to `Cc1coc2c(O)cc3c(c12)OC1(N2CCCCC2)C(=O)NCCCC31` (stereo unspecified), the activity change, negative = inhibition was -43.7% (active).

Take `Cc1ccc(CNC(=O)Cn2cnc(S(=O)(=O)N3CCCCC3)c2)o1`: the activity change, negative = inhibition was 0.0578% (inactive).

`Cc1ccc(-c2c3c(=O)n(C)c(=O)n(C)c3cn2-c2ccccc2O)cc1`: the activity change, negative = inhibition was -32% (active).

With `Cc1cc2nc3c(=O)n(Cc4ccccc4)c(=O)[nH]c3nc2cc1N`, the activity change, negative = inhibition was -26.3% (inactive).

Regarding `CCOCCCNC(=O)c1cn(CC(C)C)c(=O)c2c1c1ccccc1n2C`, the activity change, negative = inhibition is 1.3% (inactive).

Turning to `C=CCn1c(CNC(=O)c2ccco2)nnc1SCC(=O)c1ccc(OC)cc1`, the activity change, negative = inhibition was 1.42% (inactive).

In the case of `COc1cc(N=Cc2c(O)[nH]c3ccccc23)cc(OC)c1OC`, the activity change, negative = inhibition was -1.7% (inactive).

Consider `Nc1nc2c(nc(Cl)n2C2OC(CO)C(O)C2O)c(=O)[nH]1` (stereo unspecified), for which the activity change, negative = inhibition was 1.07% (inactive).

On to `O=C(COCc1cc(-c2ccc3c(c2)OCO3)on1)N1CCN(c2cccc(Cl)c2)CC1`, for which the activity change, negative = inhibition is -0.674% (inactive).

Turning to `COC(=O)c1ccc(CNC(=O)C2CCC(=O)N(Cc3ccccn3)C2)cc1` (stereo unspecified), the activity change, negative = inhibition was 0.556% (inactive).

With `COC(=O)CCCC1=CC2=CC(=O)C(C)(OC(=O)c3cccs3)C(=O)C2=CN1CC(C)C` (stereo unspecified), the activity change, negative = inhibition was -16.4% (inactive) and -34.8% (active).

Turning to `CC(C)(C)c1cc(C(=O)N/N=C/c2ccc([N+](=O)[O-])s2)n[nH]1`, the activity change, negative = inhibition is 1.27% (inactive).

As to `Oc1c(C=Nc2cccc3nsnc23)ccc2ccccc12`, the activity change, negative = inhibition is -48.9% (active).

In the case of `CC(C)(C)NC(=O)COc1ccc(CNc2ccc3[nH]c(=O)[nH]c3c2)cc1`, the activity change, negative = inhibition was -49.7% (active).

In the case of `COc1ccc(CC(=O)Nc2c(C(N)=O)oc3ccccc23)cc1`, the activity change, negative = inhibition is 2.14% (inactive).

As to `Cc1ccc(CNC(=O)C2(C(F)(F)F)C/C(=C\CCO)CCCO2)o1` (stereo unspecified), the activity change, negative = inhibition is 3.8% (inactive).

For the compound `O=C(NCc1ccccc1Cl)c1ccc2c(=O)n(CC3CCCO3)c(=S)[nH]c2c1` (stereo unspecified), the activity change, negative = inhibition is 2.3% (inactive).

For the compound `O=C(CC(n1cncn1)C(Cl)(Cl)Cl)c1ccc([N+](=O)[O-])cc1` (stereo unspecified), the activity change, negative = inhibition is -0.311% (inactive).

These data come from PubChem BioAssay AID2472 (National Center for Advancing Translational Sciences (NCATS), 2010).
